# According to the supplement of paper PMC11732987, “Enantioselective OTUD7B fragment discovery through chemoproteomics screening and high-throughput optimisation” (Communications Chemistry, 2025):
# Unmarked numbers belong to inactive results.
# Columns and labels:
# Test in all cases: log2 ratio of Biotin-Ahx-Ub-VS probe labelling (fragment/DMSO); higher = less target engagement (more negative = stronger competition), active = hit call of the paper (q ≤ 0.05, log2 ratio ≤ -1)
# Settings in all cases: compound concentration: 200 uM; treatment time: 3 h
# USP19 = target: T1, USP19 (UniProt O94966)
# T1 sequence (whole entry): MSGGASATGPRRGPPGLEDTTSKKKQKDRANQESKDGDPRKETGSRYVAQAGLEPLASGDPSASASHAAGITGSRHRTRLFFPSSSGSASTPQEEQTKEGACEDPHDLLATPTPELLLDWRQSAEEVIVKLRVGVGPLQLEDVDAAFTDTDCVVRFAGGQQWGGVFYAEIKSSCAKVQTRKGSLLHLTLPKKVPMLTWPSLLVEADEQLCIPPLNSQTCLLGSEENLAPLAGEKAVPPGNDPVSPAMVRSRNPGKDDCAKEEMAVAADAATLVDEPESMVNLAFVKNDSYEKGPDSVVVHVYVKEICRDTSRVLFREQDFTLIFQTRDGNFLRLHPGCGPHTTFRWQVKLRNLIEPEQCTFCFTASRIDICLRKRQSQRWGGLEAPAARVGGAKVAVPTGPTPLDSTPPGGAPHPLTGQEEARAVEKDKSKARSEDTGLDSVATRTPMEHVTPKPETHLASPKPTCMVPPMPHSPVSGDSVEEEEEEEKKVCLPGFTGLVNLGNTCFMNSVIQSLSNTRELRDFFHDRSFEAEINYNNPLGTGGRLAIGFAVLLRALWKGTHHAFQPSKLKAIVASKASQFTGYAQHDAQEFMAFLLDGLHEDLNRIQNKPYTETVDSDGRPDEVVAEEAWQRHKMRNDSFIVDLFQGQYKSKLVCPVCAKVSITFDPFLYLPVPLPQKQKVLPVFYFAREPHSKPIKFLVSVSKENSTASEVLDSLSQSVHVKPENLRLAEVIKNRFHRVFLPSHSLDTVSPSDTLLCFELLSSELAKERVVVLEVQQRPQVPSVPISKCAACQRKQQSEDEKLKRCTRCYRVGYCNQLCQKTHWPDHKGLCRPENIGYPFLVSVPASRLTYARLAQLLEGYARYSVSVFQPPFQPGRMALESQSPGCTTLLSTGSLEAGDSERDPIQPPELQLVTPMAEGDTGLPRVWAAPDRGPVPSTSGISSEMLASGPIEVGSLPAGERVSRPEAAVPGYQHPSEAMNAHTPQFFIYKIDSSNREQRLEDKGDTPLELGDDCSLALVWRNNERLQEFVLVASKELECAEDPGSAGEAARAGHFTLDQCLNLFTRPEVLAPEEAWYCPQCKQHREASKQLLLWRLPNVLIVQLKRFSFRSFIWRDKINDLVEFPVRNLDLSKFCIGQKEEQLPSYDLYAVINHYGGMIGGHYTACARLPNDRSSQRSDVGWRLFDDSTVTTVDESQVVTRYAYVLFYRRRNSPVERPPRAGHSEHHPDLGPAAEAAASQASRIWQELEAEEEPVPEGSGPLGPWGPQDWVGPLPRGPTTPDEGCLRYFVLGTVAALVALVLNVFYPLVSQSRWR
# Method in brief: (§1)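 The table lists average log2 ratios of fragment over vehicle, from an unpaired t-test on global-median-normalised Spectronaut label-free quantities. Proteins with ≥2 unique peptides were used. Samples were HEK293T lysate (495 µg) treated in triplicate with fragment at 200 µM or vehicle for 3 h, then with Biotin-Ahx-Ub-VS (0.5 µM final) for 1 h, with labelled DUBs NeutrAvidin-enriched and run by diaPASEF LC-MS/MS.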
# USP22 = target: T2, USP22 (UniProt Q9UPT9)
# T2 sequence (whole entry): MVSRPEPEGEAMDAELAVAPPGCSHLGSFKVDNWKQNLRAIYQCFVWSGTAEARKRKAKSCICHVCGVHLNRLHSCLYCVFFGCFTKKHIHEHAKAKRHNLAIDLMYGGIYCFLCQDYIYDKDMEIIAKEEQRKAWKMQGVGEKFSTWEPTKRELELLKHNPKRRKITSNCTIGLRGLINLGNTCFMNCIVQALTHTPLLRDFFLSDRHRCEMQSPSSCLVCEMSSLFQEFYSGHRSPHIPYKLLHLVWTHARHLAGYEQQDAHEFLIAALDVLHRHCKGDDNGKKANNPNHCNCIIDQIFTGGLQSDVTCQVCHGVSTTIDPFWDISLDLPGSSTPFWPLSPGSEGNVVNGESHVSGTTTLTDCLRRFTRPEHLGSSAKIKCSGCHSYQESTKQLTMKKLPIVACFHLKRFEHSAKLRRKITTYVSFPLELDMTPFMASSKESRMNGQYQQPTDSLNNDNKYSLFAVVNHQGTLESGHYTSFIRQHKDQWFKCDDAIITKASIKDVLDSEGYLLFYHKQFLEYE
# Method in brief: as §1
# USP24 = USP24 (UniProt Q9UPU5)
# Method in brief: as §1
# USP25 = target: T3, USP25 (UniProt Q9UHP3)
# T3 sequence (whole entry): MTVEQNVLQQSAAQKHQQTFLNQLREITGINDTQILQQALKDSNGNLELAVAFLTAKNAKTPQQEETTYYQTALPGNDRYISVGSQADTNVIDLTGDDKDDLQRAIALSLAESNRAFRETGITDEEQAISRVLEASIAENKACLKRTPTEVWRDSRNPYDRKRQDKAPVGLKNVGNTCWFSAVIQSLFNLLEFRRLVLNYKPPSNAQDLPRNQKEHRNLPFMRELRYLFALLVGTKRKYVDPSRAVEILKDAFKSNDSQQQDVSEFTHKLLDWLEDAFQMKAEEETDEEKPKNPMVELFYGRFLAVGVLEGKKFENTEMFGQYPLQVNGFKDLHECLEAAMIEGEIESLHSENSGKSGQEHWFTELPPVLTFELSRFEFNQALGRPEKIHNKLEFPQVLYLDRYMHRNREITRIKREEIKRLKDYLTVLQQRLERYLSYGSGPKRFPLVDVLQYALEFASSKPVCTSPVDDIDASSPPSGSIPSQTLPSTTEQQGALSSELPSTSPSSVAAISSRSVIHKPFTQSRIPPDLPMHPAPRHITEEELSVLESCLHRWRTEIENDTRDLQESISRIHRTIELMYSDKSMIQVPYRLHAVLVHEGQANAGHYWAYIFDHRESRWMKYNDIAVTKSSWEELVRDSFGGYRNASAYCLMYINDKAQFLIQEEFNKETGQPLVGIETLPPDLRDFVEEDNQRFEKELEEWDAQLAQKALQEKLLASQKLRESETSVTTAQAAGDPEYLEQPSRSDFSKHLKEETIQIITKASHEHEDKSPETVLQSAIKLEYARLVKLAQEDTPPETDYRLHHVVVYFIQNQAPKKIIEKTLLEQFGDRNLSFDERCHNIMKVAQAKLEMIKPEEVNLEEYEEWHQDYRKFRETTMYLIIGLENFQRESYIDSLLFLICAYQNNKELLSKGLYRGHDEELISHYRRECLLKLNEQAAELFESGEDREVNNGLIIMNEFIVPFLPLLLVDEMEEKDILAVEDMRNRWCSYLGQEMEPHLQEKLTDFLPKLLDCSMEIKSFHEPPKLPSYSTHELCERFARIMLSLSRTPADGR
# Method in brief: as §1
# USP28 = target: T4, USP28 (UniProt Q96RU2)
# T4 sequence (whole entry): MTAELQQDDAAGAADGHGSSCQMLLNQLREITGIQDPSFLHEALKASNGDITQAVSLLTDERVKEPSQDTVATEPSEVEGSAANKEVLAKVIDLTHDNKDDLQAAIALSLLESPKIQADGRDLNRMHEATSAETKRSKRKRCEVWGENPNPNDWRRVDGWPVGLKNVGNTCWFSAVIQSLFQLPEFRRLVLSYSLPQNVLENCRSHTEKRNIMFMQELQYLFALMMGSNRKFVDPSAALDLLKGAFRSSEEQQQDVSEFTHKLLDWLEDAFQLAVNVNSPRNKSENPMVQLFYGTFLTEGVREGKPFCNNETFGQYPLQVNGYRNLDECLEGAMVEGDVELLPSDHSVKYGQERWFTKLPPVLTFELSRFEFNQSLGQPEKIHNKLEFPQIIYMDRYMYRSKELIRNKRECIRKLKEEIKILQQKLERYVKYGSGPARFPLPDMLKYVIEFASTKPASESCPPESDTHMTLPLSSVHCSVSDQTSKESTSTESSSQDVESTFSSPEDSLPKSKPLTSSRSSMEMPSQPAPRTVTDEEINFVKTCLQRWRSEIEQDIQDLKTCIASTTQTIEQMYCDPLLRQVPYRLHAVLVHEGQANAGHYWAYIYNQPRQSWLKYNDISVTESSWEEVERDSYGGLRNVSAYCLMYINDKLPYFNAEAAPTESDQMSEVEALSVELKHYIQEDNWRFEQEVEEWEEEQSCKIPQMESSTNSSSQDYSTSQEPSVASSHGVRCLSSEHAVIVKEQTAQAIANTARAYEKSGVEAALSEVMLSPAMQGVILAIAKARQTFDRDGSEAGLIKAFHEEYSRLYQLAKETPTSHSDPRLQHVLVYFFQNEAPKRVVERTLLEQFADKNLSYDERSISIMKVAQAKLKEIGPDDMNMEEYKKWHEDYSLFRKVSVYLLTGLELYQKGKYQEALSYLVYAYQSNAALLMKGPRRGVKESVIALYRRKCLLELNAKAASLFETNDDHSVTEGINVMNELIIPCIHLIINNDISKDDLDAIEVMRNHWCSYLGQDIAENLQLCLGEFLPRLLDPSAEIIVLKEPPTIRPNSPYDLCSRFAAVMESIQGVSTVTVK
# Method in brief: as §1
# USP24, sequence (Q9UPU5 whole entry): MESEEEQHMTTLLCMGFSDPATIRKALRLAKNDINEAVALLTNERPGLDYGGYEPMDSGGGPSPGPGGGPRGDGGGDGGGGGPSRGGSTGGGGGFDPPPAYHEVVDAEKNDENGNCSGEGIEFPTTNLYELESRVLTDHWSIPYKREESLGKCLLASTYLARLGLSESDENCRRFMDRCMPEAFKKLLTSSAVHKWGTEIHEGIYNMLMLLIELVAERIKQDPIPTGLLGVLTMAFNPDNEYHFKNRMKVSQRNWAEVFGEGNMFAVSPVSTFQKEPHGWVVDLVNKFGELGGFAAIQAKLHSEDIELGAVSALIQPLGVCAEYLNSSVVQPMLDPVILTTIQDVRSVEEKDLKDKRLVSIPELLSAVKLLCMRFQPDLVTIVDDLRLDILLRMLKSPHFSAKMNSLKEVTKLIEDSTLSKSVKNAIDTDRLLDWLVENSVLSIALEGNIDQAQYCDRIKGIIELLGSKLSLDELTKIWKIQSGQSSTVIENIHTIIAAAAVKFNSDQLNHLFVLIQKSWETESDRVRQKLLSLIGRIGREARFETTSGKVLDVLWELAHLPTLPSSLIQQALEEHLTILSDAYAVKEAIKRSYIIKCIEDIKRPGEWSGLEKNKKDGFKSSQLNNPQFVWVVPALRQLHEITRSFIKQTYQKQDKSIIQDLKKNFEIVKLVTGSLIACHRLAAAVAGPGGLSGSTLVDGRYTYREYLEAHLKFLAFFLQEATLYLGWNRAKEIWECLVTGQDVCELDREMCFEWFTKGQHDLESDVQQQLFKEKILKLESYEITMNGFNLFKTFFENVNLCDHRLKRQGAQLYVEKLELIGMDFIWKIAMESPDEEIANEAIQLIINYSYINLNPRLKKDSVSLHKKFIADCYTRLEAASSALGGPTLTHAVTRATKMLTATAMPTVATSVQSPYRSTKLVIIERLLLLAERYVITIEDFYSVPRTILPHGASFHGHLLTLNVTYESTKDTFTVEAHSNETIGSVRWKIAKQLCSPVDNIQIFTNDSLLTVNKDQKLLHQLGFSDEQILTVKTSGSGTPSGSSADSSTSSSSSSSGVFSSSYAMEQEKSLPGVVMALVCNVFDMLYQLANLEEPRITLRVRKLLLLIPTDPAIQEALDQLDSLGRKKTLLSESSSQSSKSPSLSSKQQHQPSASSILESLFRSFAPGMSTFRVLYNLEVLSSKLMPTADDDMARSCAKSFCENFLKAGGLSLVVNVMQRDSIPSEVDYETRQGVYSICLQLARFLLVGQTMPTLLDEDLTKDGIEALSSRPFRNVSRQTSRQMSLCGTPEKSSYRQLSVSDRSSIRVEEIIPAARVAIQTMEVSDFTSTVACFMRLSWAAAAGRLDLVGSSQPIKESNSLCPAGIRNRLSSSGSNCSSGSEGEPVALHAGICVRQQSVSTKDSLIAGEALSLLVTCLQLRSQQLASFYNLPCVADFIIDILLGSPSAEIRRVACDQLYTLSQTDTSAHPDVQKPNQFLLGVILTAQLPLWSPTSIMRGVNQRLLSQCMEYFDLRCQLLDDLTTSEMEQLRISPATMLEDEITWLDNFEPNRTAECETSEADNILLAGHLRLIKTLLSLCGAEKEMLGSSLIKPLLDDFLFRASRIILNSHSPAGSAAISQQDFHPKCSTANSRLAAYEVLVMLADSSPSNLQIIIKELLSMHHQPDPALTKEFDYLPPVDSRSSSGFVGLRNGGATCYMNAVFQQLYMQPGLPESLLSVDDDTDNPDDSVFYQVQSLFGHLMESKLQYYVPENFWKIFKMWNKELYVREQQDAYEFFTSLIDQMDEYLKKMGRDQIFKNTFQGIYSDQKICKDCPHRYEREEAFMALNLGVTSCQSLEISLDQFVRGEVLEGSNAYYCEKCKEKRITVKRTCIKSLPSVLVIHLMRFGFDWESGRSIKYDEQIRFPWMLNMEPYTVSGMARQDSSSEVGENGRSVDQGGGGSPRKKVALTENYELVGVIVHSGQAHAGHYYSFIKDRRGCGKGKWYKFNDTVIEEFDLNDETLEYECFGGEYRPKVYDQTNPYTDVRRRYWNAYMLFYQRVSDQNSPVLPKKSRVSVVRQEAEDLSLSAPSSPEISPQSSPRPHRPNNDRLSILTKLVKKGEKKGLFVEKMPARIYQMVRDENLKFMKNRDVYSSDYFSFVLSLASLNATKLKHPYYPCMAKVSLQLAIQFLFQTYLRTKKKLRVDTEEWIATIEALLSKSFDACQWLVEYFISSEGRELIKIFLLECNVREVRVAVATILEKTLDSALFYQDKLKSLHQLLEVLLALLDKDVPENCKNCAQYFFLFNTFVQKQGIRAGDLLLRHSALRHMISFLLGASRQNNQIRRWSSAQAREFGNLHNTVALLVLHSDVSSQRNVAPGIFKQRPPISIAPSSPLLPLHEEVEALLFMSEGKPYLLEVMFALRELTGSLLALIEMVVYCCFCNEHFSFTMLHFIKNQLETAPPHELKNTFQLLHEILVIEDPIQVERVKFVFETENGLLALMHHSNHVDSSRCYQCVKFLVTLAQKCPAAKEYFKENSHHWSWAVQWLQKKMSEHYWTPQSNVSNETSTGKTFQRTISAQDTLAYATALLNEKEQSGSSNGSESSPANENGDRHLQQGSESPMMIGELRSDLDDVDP
structure (smiles),measurement,setting,value
O=C(CCl)N1CCOC(CCc2ccccc2)C1 (stereo not given),log2 ratio of Biotin-Ahx-Ub-VS probe labelling,USP19,-0.687
same,log2 ratio of Biotin-Ahx-Ub-VS probe labelling,USP22,-0.0816
same,log2 ratio of Biotin-Ahx-Ub-VS probe labelling,USP24,-1.37 (active)
same,log2 ratio of Biotin-Ahx-Ub-VS probe labelling,USP25,-0.497
same,log2 ratio of Biotin-Ahx-Ub-VS probe labelling,USP28,-0.802
